High-throughput results deposited in PubChem by National Center for Advancing Translational Sciences (NCATS).
An excerpt weighted towards active compounds, which were near 10% of everything screened.
MCF10A rerep: DNA re-replication induction in MCF 10a cells; 350,000 tested, 2.9% active; MCF 10A DNA re-replication, Hoechst nuclear intensity, 48 h; Potency, µM (top dose mostly 46.1 µM), actives largely listed as activators; further: nearly all actives have a fitted effect of over 50% in size
ELG1 DNA repair: blocks ELG1-dependent DNA repair in HEK293T cells | AID 504467 | HEK293T ELG1-luciferase reporter, luminescence, 16 h; DNA damage induced by 5-fluorouridine | 330,000 tested, 2.3% active | Potency, µM (doses to about 46.1 µM), most hits filed as inhibitors; further: nearly all actives have a fitted effect of over 55% in size
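In this reporter screen, reduction of luminescence relative to DMSO vehicle indicated activity. Compounds and 5-fluorouridine were added together to 2,000 cells per well, incubated for 16 hr at 37 °C, then developed with ONE-Glo.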
SW480 rerep: DNA re-replication induction in SW480 cells; Potency, µM (series often up to 46.1 µM), actives largely listed as activators; 340,000 tested, 1.8% active; SW480 DNA re-replication, Hoechst DNA content imaging, 48 h; further: nearly all actives have a fitted effect of over 55% in size
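SW480 cells exposed to compounds for 48 hr at 37 C, 5% CO2, then Hoechst-stained 40 min. Nuclear DNA content imaged by fluorescence scanning (405 nm excitation, 500-530 nm emission); re-replication scored as increased high-intensity nuclei.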
RORg inh: blocks mouse ROR gamma transcriptional activity. Drosophila S2 Gal4-RORgamma UAS-luciferase reporter, 20 h. Potency, µM (series often up to 53.6 µM), usual class: inhibitors. 310,000 tested, 5.4% active. AID 2551; further: nearly all actives have a fitted effect of over 60% in size
Target sequence (P51450 whole entry, looked up, the tested form may be a part): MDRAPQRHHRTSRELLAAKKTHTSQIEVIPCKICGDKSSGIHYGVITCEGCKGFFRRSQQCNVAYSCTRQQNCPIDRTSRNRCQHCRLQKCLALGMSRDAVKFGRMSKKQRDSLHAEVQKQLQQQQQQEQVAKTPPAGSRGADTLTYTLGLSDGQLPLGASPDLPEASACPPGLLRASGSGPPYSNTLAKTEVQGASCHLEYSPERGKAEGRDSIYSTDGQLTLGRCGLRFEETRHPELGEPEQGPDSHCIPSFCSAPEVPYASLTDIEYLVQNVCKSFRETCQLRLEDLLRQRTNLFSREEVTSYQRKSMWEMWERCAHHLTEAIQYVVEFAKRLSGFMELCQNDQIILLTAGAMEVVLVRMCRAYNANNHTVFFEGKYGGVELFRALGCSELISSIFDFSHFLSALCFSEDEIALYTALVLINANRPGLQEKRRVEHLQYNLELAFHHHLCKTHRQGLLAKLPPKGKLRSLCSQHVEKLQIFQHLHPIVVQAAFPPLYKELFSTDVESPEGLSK
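Drosophila Schneider cells stably carrying a metallothionein-driven Gal4 DBD–ROR gamma fusion and a UAS-Photinus luciferase reporter were exposed to compound for 1 hr, then induced with copper sulfate (700 uM final) for 20 hr at ambient temperature before luminescence reading.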
Gal4-VP16 FLuc: Gal4-VP16 reporter inhibition counter-screen; Potency, µM (doses to about 53.6 µM), usual class: inhibitors; 310,000 tested, 3.5% active; Drosophila S2 Gal4-VP16 UAS-luciferase, luminescence, 20 h;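 further: Gal4-VP16 expression switched on by copper sulfate through the metallothionein promoter; nearly all actives have a fitted effect of over 50% in size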
Each line names hits and unclear results; the compound was inactive in the other large screens. The call rests on the fitted dose curve; in most records, active means well fitted curve in the direction sought with a large enough effect; inconclusive means small, poorly fitted or top-dose-only effect, or another doubt; inactive means no such curve, though single readings can be large; an effect the other way counts as inactive or inconclusive.

CN1C(=O)N(CC(=O)NCc2ccc(Cl)cc2Cl)C(=O)C12CCCCC2	none (no result: RORg inh, Gal4-VP16 FLuc)
Cc1ccc(S(=O)(=O)N2CCOCC2)cc1NC(=O)CN1C(=O)CN(C)C1=O	none (no result: RORg inh, Gal4-VP16 FLuc)
Cc1ccc(C(=O)NCCNC(=O)c2ccco2)cn1	none
Cc1nc2ccc(NC(=O)c3cc([N+](=O)[O-])cc([N+](=O)[O-])c3Cl)cc2s1	MCF10A rerep inconclusive, ELG1 DNA repair inconclusive, RORg inh inconclusive, Gal4-VP16 FLuc 3.16µM
CCCCc1nc(NCCNC(=O)c2ccco2)c(C#N)c2c1CSC(C)(C)C2	MCF10A rerep inconclusive, ELG1 DNA repair 14.6µM, SW480 rerep inconclusive
C[C@@H]1C(c2cccc(Cl)c2)=NN(c2ccccc2)[C@H]1C(=O)N1CCOC1=O	MCF10A rerep inconclusive, SW480 rerep 18µM
COc1cc2ccccc2cc1C(=O)OCC(=O)N(CC(C)C)c1c(N)n(Cc2ccccc2)c(=O)[nH]c1=O	none (no result: RORg inh, Gal4-VP16 FLuc)
CCCCC(=O)NC(=S)Nc1c(C)cc(Br)cc1C	RORg inh 5.6µM, Gal4-VP16 FLuc inconclusive
COc1ccccc1/C=C/C1=CC2(C)CC1(C)C(c1ccccc1OC)CC2=O (stereo unspecified)	none (no result: MCF10A rerep, ELG1 DNA repair, SW480 rerep)
CCOC(=O)c1sc(Nc2ccccc2Cl)nc1C	ELG1 DNA repair inconclusive
CCc1cccc(C)c1NC(=O)CSc1nc(C)c(C)o1	none
CN(C)c1ccc(NC(=S)NC23CC4CC(CC(C4)C2)C3)cc1	ELG1 DNA repair inconclusive, RORg inh 2µM, Gal4-VP16 FLuc 5µM
Cc1ccccc1-n1nc2c(c1NC(=O)CC(C)C)CS(=O)C2 (stereo unspecified)	ELG1 DNA repair inconclusive
Cc1cc(C)c(C)c(S(=O)(=O)N2CCC(C(=O)Nc3ccc(S(=O)(=O)N4CCOCC4)cc3)CC2)c1C	MCF10A rerep inconclusive, ELG1 DNA repair 12µM, RORg inh inconclusive
COCCn1c(C)cc(C(=O)CSc2nnc3ccccn23)c1C	ELG1 DNA repair inconclusive, RORg inh 3.16µM, Gal4-VP16 FLuc inconclusive
CCN(CC)S(=O)(=O)c1ccc(N2CCN(c3ccccc3OC)CC2)c(N)c1	ELG1 DNA repair inconclusive, RORg inh inconclusive, Gal4-VP16 FLuc 22µM
Cc1ccc(/C=C/C(=O)N2CCc3ccccc3C2)cc1	ELG1 DNA repair inconclusive, RORg inh 17.8µM, Gal4-VP16 FLuc inconclusive
COc1ccc(C(CCNCc2ccc(N(C)C)cc2)c2ccccc2)cc1 (stereo unspecified)	MCF10A rerep inconclusive, SW480 rerep 18µM
Cc1cc(C)cc(C(=O)OCC(=O)NCc2ccco2)c1	SW480 rerep inconclusive (no result: RORg inh, Gal4-VP16 FLuc)
CC(=O)Nc1cccc(NC(=O)COc2ccccc2C)c1	none
CCOCCc1nnc(NC(=O)CCS(=O)(=O)c2ccccc2)s1	MCF10A rerep 21µM, SW480 rerep inconclusive
CC(C)c1nc(-c2ccc([N+](=O)[O-])cc2)cs1	ELG1 DNA repair inconclusive, RORg inh inconclusive
C/C(Cc1ccccc1)=N\NC(=O)c1ccccn1	ELG1 DNA repair inconclusive
CCn1cc(C(=O)NC(=S)Nc2ccccc2[N+](=O)[O-])cn1	RORg inh inconclusive, Gal4-VP16 FLuc inconclusive
CC(C)(C)OC(=O)NCCCCCNC(=O)c1[nH]cnc1C(=O)N[C@@H](Cc1ccccc1)C(=O)OC(C)(C)C	MCF10A rerep inconclusive, SW480 rerep inconclusive (no result: RORg inh, Gal4-VP16 FLuc)
COc1ccccc1Nc1nnc(SCC(=O)NC(=O)Nc2ccc3c(c2)OCCO3)s1	MCF10A rerep 21µM
Cn1c(CSc2nc3ccccc3s2)nc2ccccc21	ELG1 DNA repair inconclusive, RORg inh 11µM, Gal4-VP16 FLuc inconclusive
O=c1cc(N2CCCCC2)c(-c2ccccc2)nn1Cc1ccc(Cl)cc1	MCF10A rerep 16µM, ELG1 DNA repair inconclusive, SW480 rerep inconclusive, RORg inh inconclusive
CC(C)CSc1nc2ccccc2[nH]1	MCF10A rerep 0.581µM, ELG1 DNA repair inconclusive, SW480 rerep inconclusive
CCC(C)NC(=O)c1c(N)n(/N=C/c2ccccn2)c2nc3ccccc3nc12 (stereo unspecified)	MCF10A rerep inconclusive, ELG1 DNA repair inconclusive, SW480 rerep 16µM, RORg inh 18µM
CC(=O)NC(c1ccco1)c1cc(F)c2cccnc2c1O (stereo unspecified)	MCF10A rerep inconclusive, ELG1 DNA repair inconclusive (no result: RORg inh, Gal4-VP16 FLuc)
